Results taken from the supplement of paper PMC10849652.
The full data set covers some 7,900 targets. This sample favours those with a hit. About 0.6% of all pairs of compound and target were hits.

Tests used:
Test in all cases: log2 fold change, soluble protein after heating vs DMSO (PISA); higher = thermal stabilisation; K562 cells, 10 uM, 30 min; active = over 0.2 and 3.5 SD of the protein, either way, in both replicates (recomputed)
[1] = compound: COC1=CC=C(C=C1)CN2C=CC3=C2C=C(C=C3)C(=O)NO
Summary of the method: (§1)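 Values are thermal stability changes relative to control samples and are taken from duplicates. They are stated as log2 fold changes. Before quantification by TMTpro 16plex LC-MS/MS with equalised channel sums, K562 cells at 2×10^6 cells/mL were treated with 10 μM compound for 30 min, heated in aliquots for 3 min across 48°C-58°C, pooled, extracted in PBS with 0.5% NP-40 at 4°C, and centrifuged at 21,000xg for 90 min to give the soluble supernatant.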

filanesib = compound: CON(C)C(=O)N1N=C(c2cc(F)ccc2F)S[C@@]1(CCCN)c1ccccc1 [filanesib]
Summary of the method: as §1

zotarolimus = compound: CO[C@H]1C[C@@H]2CC[C@@H](C)[C@@](O)(O2)C(=O)C(=O)N2CCCC[C@H]2C(=O)O[C@H]([C@H](C)C[C@@H]2CC[C@H](n3cnnn3)[C@H](OC)C2)CC(=O)[C@H](C)/C=C(\C)[C@@H](O)[C@@H](OC)C(=O)[C@H](C)C[C@H](C)/C=C/C=C/C=C/1C [zotarolimus]
Summary of the method: as §1

idasanutlin = compound: COc1cc(C(=O)O)ccc1NC(=O)[C@@H]1N[C@@H](CC(C)(C)C)[C@](C#N)(c2ccc(Cl)cc2F)[C@H]1c1cccc(Cl)c1F [idasanutlin]
Summary of the method: as §1

alisertib = compound: COc1cc(Nc2ncc3c(n2)-c2ccc(Cl)cc2C(c2c(F)cccc2OC)=NC3)ccc1C(=O)O [alisertib]
Summary of the method: as §1

[2] = compound: COc1cc2nc(-c3cc(F)ccc3O)nc(N[C@@H]3CNC[C@H]3C(C)(C)O)c2cc1OC
Summary of the method: as §1

gefitinib = compound: COc1cc2ncnc(Nc3ccc(F)c(Cl)c3)c2cc1OCCCN1CCOCC1 [gefitinib]
Summary of the method: as §1

[3] = compound: COc1cccc2cc(-c3nc([C@H]4CC[C@H](C(=O)O)CC4)n4ncnc(N)c34)[nH]c12
Summary of the method: as §1

lapatinib = compound: CS(=O)(=O)CCNCc1ccc(-c2ccc3ncnc(Nc4ccc(OCc5cccc(F)c5)c(Cl)c4)c3c2)o1 [lapatinib]
Summary of the method: as §1

pictilisib = compound: CS(=O)(=O)N1CCN(Cc2cc3nc(-c4cccc5[nH]ncc45)nc(N4CCOCC4)c3s2)CC1 [pictilisib]
Summary of the method: as §1

Measured: log2 fold change

ARL6IP4 (UniProt Q66PJ3)
Sequence of UniProt Q66PJ3 (Q66PJ3 whole entry, looked up): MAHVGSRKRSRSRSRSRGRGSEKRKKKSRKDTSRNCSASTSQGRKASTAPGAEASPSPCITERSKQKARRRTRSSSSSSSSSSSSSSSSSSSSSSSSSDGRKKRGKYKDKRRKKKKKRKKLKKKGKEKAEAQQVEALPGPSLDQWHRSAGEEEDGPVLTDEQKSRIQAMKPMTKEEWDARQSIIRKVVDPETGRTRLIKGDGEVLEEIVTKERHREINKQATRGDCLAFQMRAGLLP
inactive: [1] -0.025 | filanesib 0.023 | zotarolimus 0.014 | idasanutlin 0.172 | alisertib -0.053 | [2] 0.002 | gefitinib -0.039 | [3] 0.05 | lapatinib -0.023 | pictilisib -0.007

ACOX3 (UniProt O15254)
inactive: [1] 0.138 | filanesib 0.042 | zotarolimus -0.037 | idasanutlin 0.074 | alisertib 0.555 | [2] -0.106 | gefitinib 0.116 | [3] 0.144 | lapatinib 0.41

ARAF (UniProt P10398)
inactive: [1] 0 | filanesib -0.022 | zotarolimus 0.06 | idasanutlin 0.006 | alisertib 0.076 | gefitinib 0.076 | [3] 0.06 | lapatinib 0.076 | pictilisib -0.175
active: [2] -0.274

ATP13A2 (UniProt Q9NQ11)
inactive: [1] 0.053 | filanesib -0.134 | zotarolimus 0.023 | idasanutlin 0.027 | alisertib -0.143 | [2] 0.019 | gefitinib -0.005 | [3] 0.053 | lapatinib -0.005 | pictilisib 0.066

AGO1 (UniProt Q9UL18)
inactive: [1] -0.107 | filanesib -0.015 | zotarolimus -0.069 | idasanutlin 0.009 | alisertib 0.05 | [2] -0.031 | gefitinib -0.119 | [3] -0.029 | lapatinib 0.061 | pictilisib -0.002

BCL9L (UniProt Q86UU0)
Sequence of UniProt Q86UU0 (Q86UU0 whole entry, looked up): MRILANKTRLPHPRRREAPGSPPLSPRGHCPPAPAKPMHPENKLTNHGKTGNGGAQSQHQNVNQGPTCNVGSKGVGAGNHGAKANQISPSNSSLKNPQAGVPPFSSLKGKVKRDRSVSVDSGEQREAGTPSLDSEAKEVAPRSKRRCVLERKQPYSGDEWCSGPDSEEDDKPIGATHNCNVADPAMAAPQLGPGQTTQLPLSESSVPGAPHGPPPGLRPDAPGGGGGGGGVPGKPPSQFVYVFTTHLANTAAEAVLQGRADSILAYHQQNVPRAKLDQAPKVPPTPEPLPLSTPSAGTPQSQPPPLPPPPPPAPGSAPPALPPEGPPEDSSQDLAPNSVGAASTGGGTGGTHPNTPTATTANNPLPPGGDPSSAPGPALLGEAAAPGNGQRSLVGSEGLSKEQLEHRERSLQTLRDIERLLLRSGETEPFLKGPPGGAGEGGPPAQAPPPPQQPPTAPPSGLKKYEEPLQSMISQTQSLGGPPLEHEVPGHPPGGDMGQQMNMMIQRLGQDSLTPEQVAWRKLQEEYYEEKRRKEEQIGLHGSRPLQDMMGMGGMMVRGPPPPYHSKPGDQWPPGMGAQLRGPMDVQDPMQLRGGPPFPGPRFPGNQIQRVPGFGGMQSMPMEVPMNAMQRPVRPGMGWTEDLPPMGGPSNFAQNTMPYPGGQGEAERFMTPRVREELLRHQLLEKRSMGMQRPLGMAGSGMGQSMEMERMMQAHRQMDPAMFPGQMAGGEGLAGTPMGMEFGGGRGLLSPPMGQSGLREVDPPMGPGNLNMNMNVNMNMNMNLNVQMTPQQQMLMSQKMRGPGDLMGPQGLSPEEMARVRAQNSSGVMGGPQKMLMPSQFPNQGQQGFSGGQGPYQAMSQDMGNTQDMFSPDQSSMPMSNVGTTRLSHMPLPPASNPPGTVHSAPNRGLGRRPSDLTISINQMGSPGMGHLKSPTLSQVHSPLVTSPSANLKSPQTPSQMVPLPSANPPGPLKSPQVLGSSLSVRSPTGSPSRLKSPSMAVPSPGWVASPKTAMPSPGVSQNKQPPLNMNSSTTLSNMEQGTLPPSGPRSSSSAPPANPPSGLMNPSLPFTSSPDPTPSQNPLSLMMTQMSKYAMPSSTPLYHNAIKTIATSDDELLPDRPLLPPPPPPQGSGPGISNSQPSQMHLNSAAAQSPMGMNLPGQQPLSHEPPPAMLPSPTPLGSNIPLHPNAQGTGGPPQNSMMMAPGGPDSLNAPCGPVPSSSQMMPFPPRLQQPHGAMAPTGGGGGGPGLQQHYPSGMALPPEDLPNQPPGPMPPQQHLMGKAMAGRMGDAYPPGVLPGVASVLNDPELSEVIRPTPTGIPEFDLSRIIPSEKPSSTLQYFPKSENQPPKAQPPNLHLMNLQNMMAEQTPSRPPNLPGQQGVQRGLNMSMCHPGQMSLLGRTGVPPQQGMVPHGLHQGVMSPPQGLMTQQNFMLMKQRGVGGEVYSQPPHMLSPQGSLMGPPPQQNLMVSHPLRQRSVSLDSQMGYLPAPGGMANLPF
inactive: [1] -0.048 | filanesib 0.017 | zotarolimus -0.043 | idasanutlin 0.028 | alisertib 0.014 | [2] 0.02 | gefitinib 0.034 | [3] -0.067 | lapatinib 0.011 | pictilisib -0.007

ATAD1 (UniProt Q8NBU5)
inactive: [1] 0.009 | filanesib -0.045 | zotarolimus 0.087 | idasanutlin -0.046 | alisertib -0.037 | [2] -0.014 | gefitinib 0.003 | [3] -0.029 | lapatinib 0.007 | pictilisib 0.012

ACADM isoform 2 (UniProt P11310)
inactive: [1] 0.039 | filanesib -0.036 | zotarolimus 0.014 | idasanutlin -0.039 | alisertib -0.055 | [2] 0.039 | gefitinib 0.017 | [3] 0.046 | lapatinib 0.001 | pictilisib 0.029

ARGLU1 (UniProt Q9NWB6)
inactive: [1] 0.066 | filanesib 0.207 | zotarolimus 0.025 | idasanutlin 0.171 | alisertib -0.13 | [2] 0.05 | gefitinib 0.212 | [3] 0.031 | lapatinib 0.062 | pictilisib -0.027

AKR1C3 (UniProt P42330)
inactive: filanesib -0.028 | zotarolimus 0.066 | idasanutlin -0.074 | alisertib -0.087 | [2] -0.176 | gefitinib 0.031 | [3] -0.214 | lapatinib -0.065 | pictilisib 0.061
active: [1] 0.87

ARFIP1 (UniProt P53367)
inactive: [1] 0.354 | filanesib -0.049 | zotarolimus -0.021 | idasanutlin 0.094 | alisertib 1.31 | [2] 0.042 | gefitinib -0.091 | [3] -0.005 | lapatinib -0.076 | pictilisib -0.076

AKT1 (UniProt P31749)
inactive: [1] -0.001 | filanesib 0.001 | zotarolimus 0.059 | idasanutlin -0.134 | alisertib -0.07 | [2] 0.1 | gefitinib 0.025 | [3] -0.224 | lapatinib 0.135 | pictilisib 0.216

ADD2 (UniProt P35612)
Sequence of UniProt P35612 (P35612 whole entry, looked up): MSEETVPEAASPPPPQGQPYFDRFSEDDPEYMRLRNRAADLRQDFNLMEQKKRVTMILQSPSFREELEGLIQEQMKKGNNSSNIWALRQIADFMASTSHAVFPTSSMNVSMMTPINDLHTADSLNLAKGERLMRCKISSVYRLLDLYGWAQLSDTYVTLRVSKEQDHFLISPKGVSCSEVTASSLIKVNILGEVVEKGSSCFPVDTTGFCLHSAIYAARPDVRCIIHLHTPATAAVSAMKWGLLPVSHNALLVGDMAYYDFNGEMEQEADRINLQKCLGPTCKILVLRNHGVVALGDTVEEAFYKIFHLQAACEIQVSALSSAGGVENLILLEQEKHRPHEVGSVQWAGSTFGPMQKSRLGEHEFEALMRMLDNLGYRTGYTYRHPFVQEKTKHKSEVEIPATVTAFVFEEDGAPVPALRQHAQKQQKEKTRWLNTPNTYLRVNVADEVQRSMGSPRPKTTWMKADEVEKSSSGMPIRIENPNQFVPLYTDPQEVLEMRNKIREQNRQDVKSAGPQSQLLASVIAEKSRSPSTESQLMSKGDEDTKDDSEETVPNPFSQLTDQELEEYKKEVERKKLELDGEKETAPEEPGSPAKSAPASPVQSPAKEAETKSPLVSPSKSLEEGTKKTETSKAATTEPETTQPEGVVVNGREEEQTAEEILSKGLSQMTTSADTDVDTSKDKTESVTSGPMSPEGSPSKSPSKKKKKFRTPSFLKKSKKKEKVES
inactive: [1] 0.047 | filanesib 0.015 | zotarolimus -0.011 | idasanutlin 0.009 | alisertib -0.081 | [2] 0.065 | gefitinib 0.003 | [3] 0.02 | lapatinib -0.026 | pictilisib 0.009

ADK (UniProt P55263)
inactive: [1] -0.009 | filanesib -0.013 | zotarolimus -0.014 | idasanutlin -0.083 | alisertib -0.037 | [2] 0.015 | gefitinib 0.199 | [3] 0.007 | lapatinib 0.21 | pictilisib 0.167

ATP6V0A2 (UniProt Q9Y487)
inactive: [1] -0.029 | filanesib -0.083 | zotarolimus 0.011 | idasanutlin 0.004 | alisertib -0.082 | [2] -0.07 | gefitinib -0.058 | [3] -0.056 | lapatinib 0.016 | pictilisib -0.071

ACSL4 (UniProt O60488)
inactive: [1] 0.09 | filanesib -0.071 | zotarolimus -0.058 | idasanutlin -0.113 | alisertib -0.006 | [2] -0.105 | gefitinib 0.075 | [3] -0.053 | lapatinib 0.052 | pictilisib 0.052

ATP11A (UniProt P98196)
inactive: [1] -0.027 | filanesib 0.036 | zotarolimus 0.011 | idasanutlin 0.004 | alisertib 0.23 | [2] 0.026 | gefitinib 0.057 | [3] 0.015 | lapatinib -0.033 | pictilisib 0.007

AKAP8L (UniProt Q9ULX6)
inactive: [1] 0.032 | filanesib 0.064 | zotarolimus 0.097 | idasanutlin 0.205 | alisertib 0.041 | [2] -0.212 | gefitinib 0.008 | [3] 0.001 | lapatinib 0.034 | pictilisib 0.019

ATP5ME (UniProt P56385)
inactive: [1] -0.023 | filanesib -0.053 | zotarolimus 0.002 | idasanutlin -0.024 | alisertib -0.027 | [2] -0.04 | gefitinib 0.021 | [3] 0.063 | lapatinib -0.001 | pictilisib 0.019

AARSD1 isoform 3 (UniProt Q9BTE6)
inactive: filanesib -0.013 | zotarolimus 0.012 | idasanutlin 0.076 | alisertib -0.067 | [2] -0.012 | gefitinib 0.083 | [3] -0.081 | lapatinib 0.045 | pictilisib 0.029
active: [1] -0.47

ANK2 (UniProt Q01484)
inactive: [1] -0.054 | filanesib -0.052 | zotarolimus -0.05 | idasanutlin 0.083 | alisertib -0.076 | [2] -0.04 | gefitinib -0.062 | [3] 0.048 | lapatinib -0.013
active: pictilisib 0.532

ATP1A4 (UniProt Q13733)
Sequence of UniProt Q13733 (Q13733 whole entry, looked up): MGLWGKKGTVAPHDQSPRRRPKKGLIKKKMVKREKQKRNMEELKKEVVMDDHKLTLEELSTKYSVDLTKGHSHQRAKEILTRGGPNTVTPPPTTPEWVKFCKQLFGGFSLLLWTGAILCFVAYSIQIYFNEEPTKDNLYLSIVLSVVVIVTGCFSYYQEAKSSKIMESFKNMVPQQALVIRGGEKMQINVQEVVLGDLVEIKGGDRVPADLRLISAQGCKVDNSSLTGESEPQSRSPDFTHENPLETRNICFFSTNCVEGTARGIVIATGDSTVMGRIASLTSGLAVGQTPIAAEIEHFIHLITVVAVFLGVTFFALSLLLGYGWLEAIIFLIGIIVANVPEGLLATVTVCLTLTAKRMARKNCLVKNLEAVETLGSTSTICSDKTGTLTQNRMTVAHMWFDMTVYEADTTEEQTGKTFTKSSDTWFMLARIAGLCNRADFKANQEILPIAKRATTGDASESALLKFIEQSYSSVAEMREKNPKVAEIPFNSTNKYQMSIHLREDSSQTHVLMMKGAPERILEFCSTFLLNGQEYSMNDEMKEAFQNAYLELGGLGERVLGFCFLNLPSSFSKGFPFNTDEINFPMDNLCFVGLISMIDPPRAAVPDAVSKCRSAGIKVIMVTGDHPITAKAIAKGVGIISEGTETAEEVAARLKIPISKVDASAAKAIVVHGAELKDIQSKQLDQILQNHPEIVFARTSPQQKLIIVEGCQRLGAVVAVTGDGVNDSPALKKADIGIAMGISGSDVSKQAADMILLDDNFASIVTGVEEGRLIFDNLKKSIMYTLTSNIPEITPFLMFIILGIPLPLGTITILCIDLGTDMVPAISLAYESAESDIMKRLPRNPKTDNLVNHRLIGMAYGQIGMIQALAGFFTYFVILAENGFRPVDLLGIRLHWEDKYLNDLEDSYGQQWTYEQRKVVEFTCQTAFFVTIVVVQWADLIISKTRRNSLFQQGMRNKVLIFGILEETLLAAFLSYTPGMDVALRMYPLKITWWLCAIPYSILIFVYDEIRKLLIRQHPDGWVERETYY
inactive: [1] 0.042 | filanesib 0.006 | zotarolimus 0.006 | idasanutlin 0.063 | alisertib -0.083 | [2] 0.003 | gefitinib 0.057 | [3] -0.024 | lapatinib -0.01 | pictilisib 0.016

AP2M1 (UniProt Q96CW1)
inactive: [1] -0.008 | filanesib 0.048 | zotarolimus 0.017 | idasanutlin -0.018 | alisertib -0.06 | [2] 0.01 | gefitinib 0.032 | [3] 0.01 | lapatinib 0.014 | pictilisib -0.021

ARL1 (UniProt P40616)
Sequence of UniProt P40616 (P40616 whole entry, looked up): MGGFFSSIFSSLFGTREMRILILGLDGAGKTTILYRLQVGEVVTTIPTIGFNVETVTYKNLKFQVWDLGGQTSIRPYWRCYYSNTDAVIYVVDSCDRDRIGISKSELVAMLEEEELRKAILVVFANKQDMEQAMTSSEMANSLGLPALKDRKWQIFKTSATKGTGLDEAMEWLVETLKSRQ
active: idasanutlin -0.254
inactive: [1] -0.007 | filanesib -0.155 | zotarolimus 0.03 | alisertib -0.124 | [2] -0.042 | gefitinib 0.047 | [3] 0.042 | lapatinib 0.117 | pictilisib -0.135

ABHD17A isoform 2 (UniProt Q96GS6)
inactive: [1] -0.194 | filanesib 0.086 | zotarolimus 0.012 | idasanutlin 0.034 | alisertib 0.032 | [2] 0.069 | gefitinib 0.081 | [3] 0.027 | lapatinib -0.038 | pictilisib 0.077

ARMC10 (UniProt Q8N2F6)
inactive: [1] 0.011 | filanesib 0.046 | zotarolimus 0.107 | idasanutlin -0.092 | alisertib -0.039 | [2] 0.117 | gefitinib 0.004 | [3] -0.133 | lapatinib -0.01 | pictilisib 0.07

ARHGAP1 (UniProt Q07960)
Sequence of UniProt Q07960 (Q07960 whole entry, looked up): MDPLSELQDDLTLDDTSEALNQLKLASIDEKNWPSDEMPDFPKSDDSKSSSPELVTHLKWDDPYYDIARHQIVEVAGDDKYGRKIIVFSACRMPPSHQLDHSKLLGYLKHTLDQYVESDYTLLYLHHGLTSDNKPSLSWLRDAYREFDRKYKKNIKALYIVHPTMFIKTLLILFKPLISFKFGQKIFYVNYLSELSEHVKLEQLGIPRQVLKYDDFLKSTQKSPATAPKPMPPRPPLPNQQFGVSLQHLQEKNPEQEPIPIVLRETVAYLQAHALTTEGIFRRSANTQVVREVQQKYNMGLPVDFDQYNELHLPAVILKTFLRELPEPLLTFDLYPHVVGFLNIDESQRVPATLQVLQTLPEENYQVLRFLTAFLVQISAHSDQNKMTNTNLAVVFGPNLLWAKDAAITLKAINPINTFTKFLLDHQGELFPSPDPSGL
inactive: [1] -0.016 | filanesib 0.084 | zotarolimus 0.038 | idasanutlin 0.004 | alisertib -0.011 | [2] 0.152 | gefitinib 0.005 | [3] -0.036 | lapatinib -0.035 | pictilisib 0.024

AP2S1 (UniProt P53680)
inactive: [1] -0.031 | filanesib 0.037 | zotarolimus 0.013 | idasanutlin -0.033 | alisertib -0.159 | [2] 0.023 | gefitinib 0.017 | [3] -0.061 | lapatinib -0.022 | pictilisib -0.023

ADH5 (UniProt P11766)
inactive: [1] -0.002 | filanesib -0.053 | zotarolimus 0.008 | idasanutlin -0.037 | alisertib -0.039 | [2] 0.011 | gefitinib -0.007 | [3] 0.058 | lapatinib -0.03 | pictilisib 0

AP2B1 isoform 2 (UniProt P63010)
Sequence of UniProt P63010 (P63010 whole entry, looked up): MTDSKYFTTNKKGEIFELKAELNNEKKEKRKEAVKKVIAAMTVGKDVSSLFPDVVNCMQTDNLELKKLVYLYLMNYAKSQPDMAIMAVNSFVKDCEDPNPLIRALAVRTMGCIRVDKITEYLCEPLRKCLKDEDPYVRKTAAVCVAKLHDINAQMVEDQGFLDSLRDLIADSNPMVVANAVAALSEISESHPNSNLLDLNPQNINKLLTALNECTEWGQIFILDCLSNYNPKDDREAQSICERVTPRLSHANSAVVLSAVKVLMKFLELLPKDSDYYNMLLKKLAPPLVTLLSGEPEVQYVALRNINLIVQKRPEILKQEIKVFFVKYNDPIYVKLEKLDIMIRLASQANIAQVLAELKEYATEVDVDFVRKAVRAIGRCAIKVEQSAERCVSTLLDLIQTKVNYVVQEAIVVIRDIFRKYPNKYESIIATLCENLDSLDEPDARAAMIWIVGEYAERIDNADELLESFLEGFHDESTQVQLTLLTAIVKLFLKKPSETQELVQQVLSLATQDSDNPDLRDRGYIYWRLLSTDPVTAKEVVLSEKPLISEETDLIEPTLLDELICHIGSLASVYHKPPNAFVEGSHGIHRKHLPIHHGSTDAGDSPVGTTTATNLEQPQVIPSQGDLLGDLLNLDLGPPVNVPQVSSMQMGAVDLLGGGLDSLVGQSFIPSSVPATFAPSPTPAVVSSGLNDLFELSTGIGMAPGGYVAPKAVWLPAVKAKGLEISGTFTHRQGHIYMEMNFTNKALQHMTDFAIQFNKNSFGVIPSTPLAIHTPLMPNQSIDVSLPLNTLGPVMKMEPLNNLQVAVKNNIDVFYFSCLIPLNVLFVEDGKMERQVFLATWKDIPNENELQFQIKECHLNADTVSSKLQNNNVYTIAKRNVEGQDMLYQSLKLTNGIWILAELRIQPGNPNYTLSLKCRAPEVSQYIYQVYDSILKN
inactive: [1] 0.08 | filanesib 0.022 | zotarolimus 0.036 | idasanutlin -0.019 | alisertib -0.062 | [2] 0.012 | gefitinib 0.01 | [3] 0.01 | lapatinib 0.049 | pictilisib 0.015
